# Data taken from PubChem BioAssay (NCI).
# Where “and” joins values, the source holds several entries; their conditions need not be identical. Equal values may be shown once. The panel holds about 83,000 compounds, 20% with a hit somewhere; the sample as a whole holds those more often.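 The test compound was applied at a single concentration to cells in 96-well plates for 48 hours, and percent growth was recorded.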 Values without a mark were called inactive. Calls of active or inactive are those of the source. How the source made its calls: active means growth percent below 10; inactive means the rest.
# Test system: HL-60(TB) leukemia
# Experiment: NCI-60 one-dose screen, 48 h (100 = growth as untreated, 0 = no growth, -100 = all killed)
# Details: 10 µM unless noted
row,SMILES,growth
1,Nc1c(C(=O)Nc2ccccc2)sc2nc3c(cc12)C(O)CCC3 (centres undefined),-8.34% (active)
2,O=C(Nc1ccncc1)C(=O)c1cn(S(=O)(=O)c2ccc(Br)cc2)c2ccccc12,15.3%
3,CCN(CC)CCNc1ccc(C)c2sc3ccccc3c(=O)c12 (tested in a mixture with another compound),10.1% and 15.3%
4,COc1cc(-c2nc(SCCC(C)C)nc(Nc3ccccc3Cl)c2C#N)cc(OC)c1OC,101%
